PABP1 MLLE inh – inhibitors of PABP1 MLLE–PAM2 peptide binding, primary screen, biochemical, fluorescence polarization, FITC-PAM2, GST-MLLE; Polyadenylate-binding protein 1 (Homo sapiens), P11940; inhibition, % at 20 µM; 360,000 tested, 0.36% active; in the data active means inhibition above about 35%, passing the limit was not always enough;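 further: plate controls were DMSO wells with GST-MLLE for no effect and wells lacking GST-MLLE protein for full effect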
CRFBP-R2 block – antagonists of CRF-BP/CRF-R2 complex, primary screen, cell-based, HEK293, calcium dye fluorescence, uHTS | CRF-induced calcium fluorescence | AID 588475, 2011 | 350,000 tested, 0.59% active | inhibition, % at 11.8 µM;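 active means inhibition of the ligand-induced calcium signal above about 50% at the single tested concentration, limit read from the data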
PHOSPHO1 inh – PubChem AID 1565; Phosphoethanolamine/phosphocholine phosphatase (Homo sapiens), Q8TCT1; recombinant PHOSPHO1, absorbance phosphatase assay; inhibition, % at 13.3 µM; 290,000 tested, 1.1% active; in the data active means inhibition above about 60%
Target sequence (Q8TCT1 whole entry, looked up): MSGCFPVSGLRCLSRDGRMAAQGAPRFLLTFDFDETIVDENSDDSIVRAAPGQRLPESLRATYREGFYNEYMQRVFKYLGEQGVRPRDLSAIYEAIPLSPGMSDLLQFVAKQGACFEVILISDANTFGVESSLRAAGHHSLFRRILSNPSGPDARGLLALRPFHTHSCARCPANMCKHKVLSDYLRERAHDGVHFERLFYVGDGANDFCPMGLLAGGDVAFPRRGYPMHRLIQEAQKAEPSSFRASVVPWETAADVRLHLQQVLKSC
PABP polyA inh – PABP poly(A) RNA binding inhibitors, primary screen, biochemical, fluorescence polarization, uHTS. inhibition, % at 35 µM. 290,000 tested, 1% active. AID 2014, 2009;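 further: calls also rest on retests at 20 µM and on dose response follow-up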
eIF4H FP inh – human eIF4H binding inhibitors, primary screen, translation initiation inhibitor project, biochemical, uHTS, fluorescence polarization | eIF4H fluorescence polarization binding assay | 290,000 tested, 0.94% active | inhibition, % at 35 µM;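 further: calls also rest on retests at 20 µM and on dose response follow-up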
* = called active by the depositor. The list is not random: actives were taken first. Their share in the collection is about 2.6%. Unless noted, how the calls were made is not given here.

For O=C(C1CCC(=O)N(C2CCCC2)C1)N1CCN(Cc2cccc(F)c2)CC1 (centres undefined) the results were PABP1 MLLE inh 8.6, CRFBP-R2 block -8.1, PHOSPHO1 inh 75.1*, PABP polyA inh -1.7 and eIF4H FP inh -13.0.
`COc1ccc(NC(=O)CSc2nnnn2C2CCCC2)cc1S(=O)(=O)N1CCOCC1` gave PABP1 MLLE inh 8.5 and CRFBP-R2 block 9.7.
For COc1ccccc1CNC(=O)COC(=O)c1cc(-c2ccco2)nc2ccccc12 the results were PABP1 MLLE inh -12.2, CRFBP-R2 block -15.4, PHOSPHO1 inh 16.8, PABP polyA inh 64.3* and eIF4H FP inh 89.6*.
Screening COC/C=C/C1=CC2=CC(=O)C(C)(OC(=O)c3cnc4ccccc4n3)C(=O)C2=CN1C1CCCCC1 (centres undefined) returned PHOSPHO1 inh -1.7, PABP polyA inh 27.9 and eIF4H FP inh 28.1.
Screening CCN(CC)c1ccc(Nc2nc(-c3cccnc3)cs2)cc1 returned PABP1 MLLE inh -78.9, CRFBP-R2 block 18.1, PHOSPHO1 inh -15.4, PABP polyA inh -6.0 and eIF4H FP inh -2.2.
CCOc1ccc(CN(C)C(=O)c2cccc(S(=O)(=O)Nc3ccccc3OC)c2)cc1OC was read as PABP1 MLLE inh 4.0 and CRFBP-R2 block -4.8.
Cc1ccccc1CNC(=O)c1csc([C@@H]2C[C@H](O)[C@@H](CO)O2)n1 was read as PABP1 MLLE inh 10.5.
For CCN(CC)C(=O)[C@H]1CC(CC(=O)NC/C=C(\C)CCC=C(C)C)C(=O)N2CCc3c([nH]c4ccccc34)[C@]12C (some centres undefined) the results were PABP1 MLLE inh 0.6 and CRFBP-R2 block 49.3.
COc1cc(N=c2ssnc2Cl)c(OC)cc1Cl was read as PABP1 MLLE inh 16.5, CRFBP-R2 block -10.6, PHOSPHO1 inh 91.3*, PABP polyA inh 14.2 and eIF4H FP inh -2.3.
`COC(=O)c1sc(-c2ccc(C(C)(C)C)cc2)cc1NC(=O)COCC(=O)O` gave PABP1 MLLE inh -1.8, CRFBP-R2 block 59.8*, PHOSPHO1 inh 32.1, PABP polyA inh 0.4 and eIF4H FP inh -1.9.
`C=CC1CN2CCC1CC2C(O)c1ccnc2ccc(OC)cc12` (centres undefined) gave PABP1 MLLE inh -6.4 and CRFBP-R2 block 4.1.
Cc1ccc(N2C(=O)C3C4C=CC(CC4)C3C2=O)cc1[N+](=O)[O-] (centres undefined) was read as PABP1 MLLE inh 0.6, CRFBP-R2 block 73.0*, PHOSPHO1 inh 19.3, PABP polyA inh -10.7 and eIF4H FP inh -10.9.
`COc1ccc(OC)c(N=c2ssnc2Cl)c1` gave PABP1 MLLE inh 9.9, CRFBP-R2 block -11.4, PHOSPHO1 inh 28.7, PABP polyA inh 23.3 and eIF4H FP inh -16.6.
Screening Cc1cc(NNC(=O)c2ccccc2)nc(NNC(=O)c2ccccc2)n1 returned PABP1 MLLE inh 7.4, CRFBP-R2 block -16.6, PHOSPHO1 inh 7.5, PABP polyA inh -11.0 and eIF4H FP inh 1.6.
Screening Cc1nc2sc(C(c3ccc(Cl)cc3)N3CCN(c4ccccc4F)CC3)c(O)n2n1 (centres undefined) returned PABP1 MLLE inh 4.0, CRFBP-R2 block -22.8, PHOSPHO1 inh 10.2, PABP polyA inh -0.5 and eIF4H FP inh 8.1.
`Cc1nnc(NC(=O)C2CCCN(c3ncccn3)C2)s1` (centres undefined) gave PABP1 MLLE inh 1.8, CRFBP-R2 block 56.2*, PHOSPHO1 inh -12.3, PABP polyA inh -12.4 and eIF4H FP inh -7.4.
`Cc1c(C(=O)OC2CCC(C)CC2)[nH]c2c1C(=O)CCC2` (centres undefined) gave PABP1 MLLE inh -1.2, CRFBP-R2 block -25.5, PHOSPHO1 inh -14.5, PABP polyA inh -16.4 and eIF4H FP inh 75.0*.
O=C(CCCOc1ccc(Cl)cc1)Nc1cccc(C(=O)O)c1 was read as PABP1 MLLE inh 6.1, CRFBP-R2 block 83.7*, PHOSPHO1 inh 35.3, PABP polyA inh 8.5 and eIF4H FP inh -9.7.
Screening COC(=O)C1C(c2ccccc2)C(C(=O)OCc2ccco2)C1c1ccccc1 (centres undefined) returned PABP1 MLLE inh 1.6, CRFBP-R2 block 59.0*, PHOSPHO1 inh 3.4, PABP polyA inh -5.8 and eIF4H FP inh -0.1.
CCCS(=O)(=O)N1CCC(C(=O)NCCCN(CC)c2cccc(C)c2)CC1 was read as PABP1 MLLE inh 5.0, CRFBP-R2 block -1.1, PHOSPHO1 inh -4.0, PABP polyA inh -4.8 and eIF4H FP inh -3.6.
